MCF10A rerep: inducers of DNA re-replication in MCF 10A breast cells | MCF 10A DNA re-replication, Hoechst nuclear intensity, 48 h | Potency, µM (doses to about 46.1 µM), without a hit: at the top dose activity, positive = re-replication, most hits filed as activators | 350,000 compounds, 2.9% hits; also: potency is read from the fitted curve at half-maximal effect; % of control where 0% means no effect; nearly all actives have a fitted effect of over 50% in size
BCR signal inh: chronic active BCR signaling inhibition | ABC-DLBCL IkBa-CBG/CBR reporter, luminescence ratio, 4 h | Potency, µM (top dose mostly 46.1 µM), inactives show at the top dose activity change, negative = inhibition, usual class: inhibitors | 340,000 compounds, 0.05% hits | AID 493014; active = well fitted inhibition curve with a large enough effect in the signal ratio, with a control signal flat, not every such curve was filed as active; inconclusive = small, poorly fitted or top-dose-only effect, or effect the other way, or a change in a side signal; the % refers to the signal ratio;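 also: potency is read from the fitted curve at half-maximal effect; plate controls were basal doxycycline-induced cells for no effect and cells given 10 µM MG132 for full effect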
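Doxycycline induced both beetle luciferases in TMD8 lymphoma cells; IKK-driven degradation limits the IkappaBalpha-fused green signal, while red luminescence normalises for cell number and nonspecific effects. Compounds tested up to 46 uM, 4 hrs.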
Giardia killer: kills Giardia lamblia; Giardia lamblia trophozoite viability; activity change, % at 7.66 µM, hits read low; 340,000 compounds, 0.15% hits; AID 540267; in the data active = activity change below about -80%; inconclusive = between about -30% and that limit;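 also: parasites exposed to compound for two days anaerobically before the ATP read; % is scaled to controls: 0 for no effect and ±100 for the full control effect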
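Compounds were tested on trophozoites seeded at 100 cells/well and held 48 hrs at 37 deg C anaerobically. An ATP-based luminescent kit measured the remaining live cells.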
SW480 rerep: DNA re-replication induction in SW480 cells; Potency, µM (titrated, usually from 46.1 µM), for the others: at the highest dose re-replication activation, actives largely listed as activators; SW480 DNA re-replication, Hoechst DNA content imaging, 48 h; 340,000 compounds, 1.8% hits; also: potency is read from the fitted curve at half-maximal effect; % of control where 0% means no effect; nearly all actives have a fitted effect of over 55% in size
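Cells (250 per well) received 23 nL compound or DMSO by pin tool and were kept 48 hr at 37 C, 5% CO2. Nuclei were then stained with Hoechst for 40 min and scanned for DNA content.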
VP16 counter: inhibits Gal4-VP16 luciferase reporter, ROR gamma counter-screen; Drosophila S2 Gal4-VP16 UAS-luciferase, luminescence, 20 h; 310,000 compounds, 3.5% hits; Potency, µM (series often up to 53.6 µM), for the others: at the highest dose activity, negative = inhibition, most hits filed as inhibitors;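 also: Gal4-VP16 expression switched on by copper sulfate through the metallothionein promoter; potency is read from the fitted curve at half-maximal effect; % is scaled to controls: 0 for no effect and ±100 for the full control effect; nearly all actives have a fitted effect of over 50% in size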
RORgamma inh: blocks mouse ROR gamma transcriptional activity; P51450; Drosophila S2 Gal4-RORgamma UAS-luciferase reporter, 20 h; Potency, µM (doses to about 53.6 µM), for inactives: at the top dose activity change, negative = inhibition, hits mostly inhibitors; 310,000 compounds, 5.4% hits; AID 2551; also: potency is read from the fitted curve at half-maximal effect; % is scaled to controls: 0 for no effect and ±100 for the full control effect; nearly all actives have a fitted effect of over 60% in size
Target sequence (P51450 whole entry, looked up, the tested form may be a part): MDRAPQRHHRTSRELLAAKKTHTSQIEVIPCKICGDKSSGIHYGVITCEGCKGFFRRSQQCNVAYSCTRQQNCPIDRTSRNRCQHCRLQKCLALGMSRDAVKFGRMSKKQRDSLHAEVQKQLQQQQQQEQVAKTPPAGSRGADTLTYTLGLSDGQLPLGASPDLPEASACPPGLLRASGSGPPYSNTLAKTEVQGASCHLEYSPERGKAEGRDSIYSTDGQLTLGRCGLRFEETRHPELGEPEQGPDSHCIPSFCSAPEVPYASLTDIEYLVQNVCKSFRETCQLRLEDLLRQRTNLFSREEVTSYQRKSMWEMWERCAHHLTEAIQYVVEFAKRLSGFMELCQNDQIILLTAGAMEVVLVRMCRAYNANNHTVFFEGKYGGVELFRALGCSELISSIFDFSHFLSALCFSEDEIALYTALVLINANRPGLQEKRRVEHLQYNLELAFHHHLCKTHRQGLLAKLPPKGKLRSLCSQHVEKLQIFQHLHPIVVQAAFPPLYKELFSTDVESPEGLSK
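ROR gamma transcriptional activity was tracked as Gal4-UAS luciferase output in stably transfected Drosophila Schneider cells, with compound added 1 hr before 700 uM copper sulfate induction and a 20 hr ambient-temperature incubation.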
* marks the source's active call; other numbers are inactive results; [ ] = dose if it differs, or a comment. Most compounds without a hit are left out; they make up all but 8.3% or so of the library. Unless noted, calls follow the shape of the dose curve; as a rule, active = well fitted curve in the direction sought with a large enough effect; inconclusive = small, poorly fitted or top-dose-only effect, or another doubt; inactive = no such curve, though single readings can be large; an effect the other way counts as inactive or inconclusive.

What do the screens show for `CC(CCc1ccccc1)NC(=O)CCCn1ncn2c(cc3occc32)c1=O` (centres undefined)?
MCF10A rerep: 1%; BCR signal inh: -1%; Giardia killer: -7; SW480 rerep: -6%; VP16 counter: -2%; RORgamma inh: -11%

How did CN(C(=O)COC(=O)c1ccc2ccccc2n1)C1CCS(=O)(=O)C1 (centres undefined) do in these assays?
MCF10A rerep: 11%; BCR signal inh: -2%; Giardia killer: -9; SW480 rerep: -25%; VP16 counter: -1%; RORgamma inh: 6%

Results for C/C(=N\NC(=O)c1cccnc1)c1cccc([N+](=O)[O-])c1 ?
MCF10A rerep: -1%; BCR signal inh: -14%; Giardia killer: inconclusive; SW480 rerep: 22%; VP16 counter: -3%[10 µM]; RORgamma inh: 1%

Results for NNc1nc2c(F)cccc2s1 ?
MCF10A rerep: inconclusive; BCR signal inh: inconclusive; Giardia killer: -9; SW480 rerep: inconclusive; VP16 counter: inconclusive; RORgamma inh: 16µM*

Results for Cc1ccc([N+](=O)[O-])c(C(=O)N/N=C/c2cccs2)c1 ?
MCF10A rerep: 10%; BCR signal inh: -19%; Giardia killer: 3; SW480 rerep: 1%; VP16 counter: 1.3µM*; RORgamma inh: 1.4µM*

Results for CCOC(=O)c1ccc(NS(=O)(=O)c2ccc(SC)cc2)cc1 ?
MCF10A rerep: 23µM*; BCR signal inh: -1%; Giardia killer: -10; SW480 rerep: 6%; VP16 counter: inconclusive; RORgamma inh: inconclusive

How did COc1ccc(N2CCN(c3ncnc4c3[nH]c3ccccc34)CC2)cc1 do in these assays?
MCF10A rerep: 6%; Giardia killer: 2; SW480 rerep: -1%; VP16 counter: 7.1µM*; RORgamma inh: inconclusive

What do the screens show for `CCc1c2c(nc3cccc(C(C)C)c13)-c1cccc(=O)n1C2`?
VP16 counter: -11%; RORgamma inh: 0%

Results for C=CCn1c(NC(=O)c2ccc(C)cc2)nc2ccccc21 ?
MCF10A rerep: inconclusive; BCR signal inh: 0%; Giardia killer: -6; SW480 rerep: 5%; VP16 counter: 0.79µM*; RORgamma inh: 0.4µM*

How did CCOC(=O)C(C)(C)N(Cc1cccc(C)c1)S(=O)(=O)c1ccc(Cl)c([N+](=O)[O-])c1 do in these assays?
MCF10A rerep: 5.2µM*; BCR signal inh: inconclusive; Giardia killer: 11; SW480 rerep: inconclusive; VP16 counter: inconclusive; RORgamma inh: -19%

What do the screens show for `CC(C)c1ccc(NC(=O)N2CCCC2C(=O)Nc2ccc(-n3cnnn3)cc2)cc1` (centres undefined)?
MCF10A rerep: -2%; BCR signal inh: inconclusive; Giardia killer: -1; SW480 rerep: 0%; VP16 counter: -7%; RORgamma inh: -11%

What do the screens show for `CCCCCCN(C(=O)CCCCCN1C(=O)NC(c2ccccc2-c2ccccc2)C(C(=O)OCc2ccccc2)=C1C)C(C(=O)NCCCC)c1ccc(OCC(=O)OC)c(C(=O)OC)c1` (centres undefined)?
VP16 counter: -7%; RORgamma inh: -1%

What do the screens show for `O=C(N/N=C/c1ccccn1)c1cc(Br)ccc1O`?
MCF10A rerep: inconclusive; BCR signal inh: inconclusive; Giardia killer: inconclusive; SW480 rerep: 4.1µM*; VP16 counter: 4.5µM*; RORgamma inh: 4µM*

What do the screens show for `Cc1ccc(Nc2cc(C)nn2-c2nc(C)cc(C)n2)cc1`?
MCF10A rerep: inconclusive; BCR signal inh: -4%; Giardia killer: 2; SW480 rerep: 3%; VP16 counter: 3.2µM*; RORgamma inh: inconclusive

How did Cc1cc2nc(/C=C/c3nc4cc(C)c(C)cc4[nH]3)[nH]c2cc1C do in these assays?
MCF10A rerep: inconclusive; BCR signal inh: 8%; Giardia killer: 3; SW480 rerep: 23µM*; VP16 counter: 1%; RORgamma inh: 1%

How did NC(=S)NN=C1c2cc(OCCN3CCOCC3)ccc2-c2ccc(OCCN3CCOCC3)cc21 do in these assays?
MCF10A rerep: inconclusive; BCR signal inh: inconclusive; Giardia killer: -4; SW480 rerep: inconclusive; VP16 counter: 3.2µM*; RORgamma inh: 1.3µM*

Results for CCCCn1c(=O)nc2n(-c3ccccc3C)c3ccccc3cc-2c1=O ?
MCF10A rerep: 1%; BCR signal inh: 1%; Giardia killer: 6; SW480 rerep: inconclusive; VP16 counter: -13%; RORgamma inh: 6%

How did CCOc1ccc(Nc2c3ccccc3nc3ccccc23)cc1 do in these assays?
MCF10A rerep: 3.3µM*; BCR signal inh: 24%; Giardia killer: 0; SW480 rerep: 4.6µM*; VP16 counter: inconclusive; RORgamma inh: 18%

Results for COc1cccc(NC(=O)CN(C)C(=O)c2cc(S(=O)(=O)N3CCCCCC3)ccc2OC)c1 ?
MCF10A rerep: -2%; BCR signal inh: 2%; Giardia killer: 19; SW480 rerep: -18%

Results for C=C(C)CC1(c2ccccc2)Oc2ccccc2-c2nc3cc(Cl)c(Cl)cc3nc21 (centres undefined) ?
VP16 counter: -1%[10 µM]; RORgamma inh: -22%[10 µM]

What do the screens show for `CCCN1CNC(=S)N(CC2CCCO2)C1` (centres undefined)?
MCF10A rerep: -6%; BCR signal inh: 6%; Giardia killer: -6; SW480 rerep: -2%; VP16 counter: inconclusive; RORgamma inh: inconclusive

Results for COc1ccc(S(=O)(=O)N2CCOCC2)cc1Cl ?
MCF10A rerep: 7%; BCR signal inh: -16%; Giardia killer: -5; SW480 rerep: 2%; VP16 counter: 7%; RORgamma inh: 4%

Results for COc1ccc(N2C(=O)[C@@H]3[C@H](C2=O)[C@H]2C=CC=NN2[C@@H]3C(=O)Nc2ccc(Cl)cc2)cc1 ?
MCF10A rerep: 17%; BCR signal inh: inconclusive; Giardia killer: -15; SW480 rerep: 3%; VP16 counter: inconclusive; RORgamma inh: 14µM*

Results for CCC(C)Sc1cccc(-c2nc3ccc(C)cn3c2NCc2ccccc2)c1 (centres undefined) ?
MCF10A rerep: 12µM*; BCR signal inh: inconclusive; Giardia killer: 3; SW480 rerep: inconclusive

Results for CC1CCCN(S(=O)(=O)c2ccc(C(=O)Nc3nnc(C4CC4)o3)cc2)C1 (centres undefined) ?
MCF10A rerep: 9%; BCR signal inh: 6%; Giardia killer: -1; SW480 rerep: inconclusive; VP16 counter: 1µM*; RORgamma inh: 0.22µM*

How did Cc1nn(Cc2cccc(C(=O)N3CCCC(C)C3)c2)c(C)c1[N+](=O)[O-] (centres undefined) do in these assays?
MCF10A rerep: 3%; BCR signal inh: 2%; Giardia killer: 18; SW480 rerep: 8%; VP16 counter: 0%; RORgamma inh: inconclusive

How did CCOc1ccc2[nH]c(C(=O)N/N=C/c3ccccc3OC)cc2c1 do in these assays?
MCF10A rerep: 5.2µM*; BCR signal inh: inconclusive; Giardia killer: 17; SW480 rerep: 15µM*; VP16 counter: -4%; RORgamma inh: 0%

How did C[C@@H](C1[C@@H](O)CC2C3C=CC4C[C@@H](O)CC[C@]4(C)[C@H]3CC[C@@]21C)[C@@H]1CCCCN1 (some centres undefined) do in these assays?
VP16 counter: 2%; RORgamma inh: 8%

Assay outcomes (PubChem BioAssay)
